# According to PubChem BioAssay (Tox21):
# Results filed as inconclusive are left out. The source made the active and inactive calls. Calls come from the whole dose curve.
# Experiment: qHTS assay to identify small molecule agonists of the NFkB signaling pathway - cell viability counter screen (AID 1159515); note: nearly all actives have a fitted effect of over 55% in size
# Conditions: NFkB-bla ME-180 viability, CellTiter-Glo luminescence, 5 h; series mostly up to 61 µM; activity, negative = cytotoxic: at the top concentration
# In short: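 Read by CellTiter-Glo luminescence (30 min, room temperature) in the wells also used for the beta-lactamase FRET read. ME-180 NFkB-bla cells at 2,000 per well were plated overnight, then exposed to compound for 5 hr at 37 C.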
# % is set by controls: 0 for no effect and ±100 for the full control effect.
Compound,Potency,"activity, negative = cytotoxic"
OC(CCl)CCl,inactive,
c1cc(N(CC2CO2)CC2CO2)ccc1OCC1CO1 (centres undefined),,2.19% (inactive)
CN(C)CCC=C1c2ccccc2CCc2ccccc21,,-18.1% (inactive)
NC=O,inactive,
O=CCc1ccccc1,inactive,
CCCCOCCOCCOCCO,,11.7% (inactive)
CCOCCOCCO,,-0.798% (inactive)
CCC(C)(O)CCCC(C)C (centres undefined),inactive,
O=P(O)(O)O,,6.78% (inactive)
CCCCNS(=O)(=O)c1ccccc1,inactive,
Cc1ccc(C)c(O)c1C,inactive,
Cc1[nH]c(=O)c(C#N)cc1-c1ccncc1,inactive,
CNCCCC12CCC(c3ccccc31)c1ccccc12,,-3.22% (inactive)
Cc1cccc(C(=O)O)c1,,13.3% (inactive)
Nc1ncn([C@@H]2O[C@H](CO)[C@@H](O)[C@H]2O)c(=O)n1,,12.7% (inactive)
OC1CCCCCCCCCCC1,inactive,
c1ccncc1,,-2.09% [at 78.8 µM] (inactive)
Nc1ncnc2nc[nH]c12,,22.5% (inactive)
CC(C(=O)O)c1cccc(C(=O)c2ccccc2)c1 (centres undefined),,-16.1% (inactive)
Cc1c(C(N)=O)cc([N+](=O)[O-])cc1[N+](=O)[O-],,11% (inactive)

Compound,Potency,"activity, negative = cytotoxic"
CC(C)OC=O,inactive,
O=[N+]([O-])c1ccc2c(c1)Cc1ccccc1-2,inactive,
Cc1c(OCC(F)(F)F)ccnc1CS(=O)c1nc2ccccc2[nH]1 (centres undefined),,0.573% (inactive)
CC(C)OC(=O)C(C)(C)Oc1ccc(C(=O)c2ccc(Cl)cc2)cc1,,-0.803% (inactive)
c1ccc2c(c1)c1cccc3ccc4cccc2c4c31,inactive,
O=Cc1ccccc1O,,1.86% (inactive)
C[C@]12CC[C@H]3[C@@H](CCC4=CC(=O)CC[C@@]43C)[C@@H]1CC[C@@H]2C(=O)CO,inactive,
O=CCCCC=O,inactive,
COC(C)COC(C)COC(C)CO (centres undefined),inactive,
COC(=O)C1=C(C)NC(C)=C(C(=O)OCCN(C)Cc2ccccc2)C1c1cccc([N+](=O)[O-])c1 (centres undefined),inactive,
CC(C)Oc1ccc2c(=O)c(-c3ccccc3)coc2c1,,0.401% (inactive)
C=C(C)C(=O)OCCOC(=O)C(=C)C,inactive,
Clc1nc(Cl)c(Cl)c(Cl)c1Cl,inactive,
O=C(/C=C/C=C/c1ccc2c(c1)OCO2)N1CCCCC1,,-8.11% (inactive)
C[C@]12CCC(=O)C=C1CC[C@@H]1[C@@H]2C(=O)C[C@@]2(C)[C@H]1CC[C@]2(O)C(=O)CO,,6.96% (inactive)
CN1C(C(=O)Nc2ccccn2)=C(O)c2ccccc2S1(=O)=O,inactive,
Cc1ccc(C(=O)c2cc(O)c(O)c([N+](=O)[O-])c2)cc1,,25.4% (inactive)
CC(C)CC(C)(O)C#CC(C)(O)CC(C)C (centres undefined),inactive,
O=c1oc(=O)c2cc3c(=O)oc(=O)c3cc12,,-0.731% (inactive)
